TDP1 inh: qHTS Assay for Inhibitors of Tyrosyl-DNA Phosphodiesterase (TDP1); Tyrosyl-DNA phosphodiesterase 1 (Homo sapiens), Q9NUW8; recombinant TDP1, AlphaScreen DNA substrate cleavage; Potency, µM (series often up to 130 µM), inactives show at the top dose activity change, negative = inhibition, hits mostly inhibitors; 0.28% of 350,000 active; also: % is scaled to controls: 0 for no effect and ±100 for the full control effect; nearly all actives have a fitted effect of over 40% in size
Target sequence (Q9NUW8 whole entry, looked up): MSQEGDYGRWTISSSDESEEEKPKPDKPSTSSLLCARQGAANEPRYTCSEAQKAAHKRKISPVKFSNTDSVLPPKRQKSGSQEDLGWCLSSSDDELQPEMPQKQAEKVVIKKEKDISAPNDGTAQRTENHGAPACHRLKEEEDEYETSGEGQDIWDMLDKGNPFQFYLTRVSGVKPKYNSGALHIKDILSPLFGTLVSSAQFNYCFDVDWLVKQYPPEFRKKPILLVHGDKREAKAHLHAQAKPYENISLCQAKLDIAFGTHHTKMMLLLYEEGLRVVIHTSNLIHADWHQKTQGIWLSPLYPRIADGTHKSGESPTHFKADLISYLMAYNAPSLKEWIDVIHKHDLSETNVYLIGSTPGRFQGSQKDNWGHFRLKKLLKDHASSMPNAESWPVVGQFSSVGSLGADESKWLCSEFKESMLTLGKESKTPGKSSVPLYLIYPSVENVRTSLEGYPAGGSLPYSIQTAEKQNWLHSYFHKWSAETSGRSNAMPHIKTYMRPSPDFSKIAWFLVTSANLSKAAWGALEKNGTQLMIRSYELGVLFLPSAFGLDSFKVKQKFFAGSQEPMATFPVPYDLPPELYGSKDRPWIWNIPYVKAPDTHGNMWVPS
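AlphaScreen read-out: signal falls as enzyme removes the 3' tyrosine-FITC from a 5'-biotinylated DNA oligo (15 nM, 5 min, RT). Enzyme was E. coli-made recombinant Tdp1 at 1 nM, exposed to compound for 15 min beforehand; beads 10 ug/ml, 10 min.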
TDP1 cell noCPT: qHTS for Inhibitors of human tyrosyl-DNA phosphodiesterase 1 (TDP1): qHTS in cells in absence of CPT; 15% of 420,000 active; Potency, µM (doses to about 46.2 µM), for the others: top-dose activity change, negative = growth inhibition, most hits filed as inhibitors; DT40 Tdp1-/- hTDP1 cells, no CPT, ATP luminescence, 48 h; AID 686978, 2013; also: % is scaled to controls: 0 for no effect and ±100 for the full control effect; nearly all actives have a fitted effect of over 55% in size
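Stably hTDP1-transfected Tdp1-null chicken DT40 cells were treated with library compounds minus camptothecin and grown for at least 48 hr at 37 °C, after which cellular ATP was quantified by luminescence.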
ClpP mod: qHTS Assay for Activators of ClpP | Potency, µM (titrated, usually from 57.5 µM), without a hit: top-dose activity change, negative = active | 1.9% of 340,000 active | ATP-dependent Clp protease proteolytic subunit (Bacillus subtilis (strain 168)), P80244 | AID 651965, 2013 | purified B. subtilis ClpP, FRET peptide cleavage, 20 min; active = well fitted falling curve with a large enough effect; inconclusive = small, poorly fitted or top-dose-only effect; inactive = no such curve, though single readings can be large or run the other way; also: the source files actives as falling curves though it sought activators and does not explain the sign; nearly all actives have a fitted effect of over 65% in size
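ClpP 10 microg/mL final, pH 8 Tris/KCl buffer with BSA, glycerol, Tween-20; compound pinned in; FRET-FV substrate; RT 20 min; Ex320/Em430; ΔFRET vs ADEP 5.8 microM, DMSO, no enzyme.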
TDP1 cell CPT: qHTS for Inhibitors of human tyrosyl-DNA phosphodiesterase 1 (TDP1): qHTS in cells in presence of CPT; chicken DT40 Tdp1-/-;hTDP1 cells + 20 nM CPT, ATP luminescence, 48 h; Potency, µM (doses to about 46.2 µM), inactives show top-dose activity change, negative = growth inhibition, usual class: inhibitors; 12% of 420,000 active; AID 686979, 2013; also: % is scaled to controls: 0 for no effect and ±100 for the full control effect; nearly all actives have a fitted effect of over 55% in size
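Chicken DT40 Tdp1-/- cells complemented with human TDP1, 400 cells/well, exposed to compounds plus 20 nM camptothecin for at least 48 h at 37 C; viability read as ATP content by CellTiter-Glo luminescence.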
* marks the source's active call; other numbers are inactive results; [ ] = remark or other dose. A selection: hits, their analogues and other compounds. The true share with any hit is near 17%. Unless noted, calls follow the shape of the dose curve; as a rule, active = well fitted curve in the direction sought with a large enough effect; inconclusive = small, poorly fitted or top-dose-only effect, or another doubt; inactive = no such curve, though single readings can be large; an effect the other way counts as inactive or inconclusive. Potency is read from the fitted curve at half-maximal effect.

What do the screens show for `CN(C)c1ncnc2ccc(-c3cccnc3)cc12`?
TDP1 cell noCPT: 23µM*; TDP1 cell CPT: 12µM*

Results for Nc1cccc(/C=C2\C=Cc3ccccc32)c1 ?
TDP1 cell noCPT: inconclusive; ClpP mod: -10%; TDP1 cell CPT: inconclusive

Results for O=C(CCc1ccccc1)N/N=C/c1cc(Br)ccc1O ?
TDP1 inh: -8%; TDP1 cell noCPT: 4.1µM*; ClpP mod: -10%; TDP1 cell CPT: 2.6µM*

How did Cn1c(=O)n(CCOc2ccccc2Cl)c2ccccc21 do in these assays?
TDP1 inh: 6%; TDP1 cell noCPT: 5.8µM*; ClpP mod: 1%; TDP1 cell CPT: -3%

How did O=C1ON=C(c2ccccc2)/C1=C/c1ccccc1 do in these assays?
TDP1 cell noCPT: -33%; ClpP mod: 1%; TDP1 cell CPT: 0%

What do the screens show for `OC(C[n+]1ccccc1Cl)c1ccccc1` (centres undefined)?
TDP1 cell noCPT: -21%; ClpP mod: -4%; TDP1 cell CPT: -9%

Results for CCN1CCN(CCCNC(=O)c2cc3c(=O)[nH]c4ccccc4c3s2)CC1 ?
TDP1 inh: -2%; TDP1 cell noCPT: inconclusive; ClpP mod: 8.9µM*; TDP1 cell CPT: inconclusive

How did O=C(Cc1ccc(Br)cc1)Nc1nc2ccccc2[nH]1 do in these assays?
TDP1 inh: 3%; TDP1 cell noCPT: 2.3µM*; ClpP mod: -2%; TDP1 cell CPT: 6.5µM*

How did Cc1cccc(N=C2Sc3nc4c(C)c(C)ccc4cc3CN2CCN2CCOCC2)c1 do in these assays?
TDP1 inh: 5%; TDP1 cell noCPT: 23µM*; ClpP mod: 0%; TDP1 cell CPT: 18µM*

Results for CN1CCC(Oc2ccccc2Sc2ccccc2)CC1 ?
TDP1 inh: -5%; TDP1 cell noCPT: 16µM*; ClpP mod: -3%; TDP1 cell CPT: inconclusive

What do the screens show for `NC(=O)NCC(N)C(=O)O` (centres undefined)?
TDP1 inh: 7%[56.1 µM]; TDP1 cell noCPT: -5%; TDP1 cell CPT: 1%

What do the screens show for `O=C(Nc1c(C(=O)N2CCN(c3ccccn3)CC2)oc2ccccc12)c1cccc([N+](=O)[O-])c1`?
TDP1 inh: 7%; TDP1 cell noCPT: inconclusive; ClpP mod: -3%; TDP1 cell CPT: inconclusive

Results for C[C@H]1CN([C@@H](C)CO)C(=O)c2cccc(NC(=O)c3ccncc3)c2O[C@H]1CN(C)C(=O)Nc1ccccc1 ?
TDP1 inh: inconclusive; TDP1 cell noCPT: inconclusive; ClpP mod: 0%; TDP1 cell CPT: inconclusive

How did CC(=O)N1CCCc2cc(S(=O)(=O)NC(C(=O)NC(C)c3ccccc3)C(C)C)ccc21 (centres undefined) do in these assays?
TDP1 inh: 4%; TDP1 cell noCPT: -10%; ClpP mod: -2%; TDP1 cell CPT: inconclusive

What do the screens show for `COC(=O)c1c(NC(=O)c2ccc(S(=O)(=O)N3CC(C)OC(C)C3)cc2)sc2c1CCN(C)C2` (centres undefined)?
TDP1 cell noCPT: inconclusive; ClpP mod: -5%; TDP1 cell CPT: inconclusive

How did O=C(Nc1ccccc1)c1cc(C2CCCCN2C(=O)c2ccc3c(c2)CCO3)on1 (centres undefined) do in these assays?
TDP1 cell noCPT: 18µM*; ClpP mod: 2%; TDP1 cell CPT: 23µM*

What do the screens show for `O=C(Nc1nc(-c2ccc(-c3ccccc3)cc2)cs1)C1=COCCO1`?
TDP1 inh: 3%; TDP1 cell noCPT: inconclusive; ClpP mod: -8%; TDP1 cell CPT: -23%

How did CCOc1ccc(C2CC(c3cccc(Cl)c3)n3nc(N)nc3N2)cc1 (centres undefined) do in these assays?
TDP1 inh: 3%; TDP1 cell noCPT: 16µM*; ClpP mod: 0%; TDP1 cell CPT: 7.3µM*

How did Cc1c(C(=O)NCC(C)(C)CN(C)C)cnn1-c1nccc(-c2ccccc2F)n1 do in these assays?
TDP1 cell noCPT: -3%; TDP1 cell CPT: 9%

What do the screens show for `S=c1[nH]cnc2sc(Nc3ccccc3)nc12`?
TDP1 inh: 10%; TDP1 cell noCPT: 15µM*; ClpP mod: 0%; TDP1 cell CPT: 15µM*

What do the screens show for `Cc1ccc(-n2[nH]c(C)c(C=Nc3ccc4[nH]c(=O)[nH]c4c3)c2=O)cc1C`?
TDP1 inh: 5%; TDP1 cell noCPT: 21µM*; ClpP mod: 1%; TDP1 cell CPT: inconclusive

Results for COc1ccc(-c2cccc(NC(=O)c3cccs3)c2)nn1 ?
TDP1 inh: -9%[0.505 µM]; TDP1 cell noCPT: inconclusive; ClpP mod: -1%; TDP1 cell CPT: inconclusive

What do the screens show for `CN(C)C(CNC(=O)c1cc(S(=O)(=O)N(C)Cc2ccccc2)ccc1Cl)c1ccco1` (centres undefined)?
TDP1 cell noCPT: 12µM*; ClpP mod: -1%; TDP1 cell CPT: 12µM*

What do the screens show for `CC(C)CN1CCN(Cc2c[nH]c3ccccc23)CC1CCO` (centres undefined)?
TDP1 cell noCPT: inconclusive; ClpP mod: 0%; TDP1 cell CPT: 8.2µM*

Results for N#Cc1ccccc1OCC(=O)Nc1nc(-c2ccccn2)cs1 ?
TDP1 cell noCPT: 5.2µM*; ClpP mod: 4%; TDP1 cell CPT: 2.9µM*

Results for COc1cccc(CNC(=O)COc2cc3c(c4oc(=O)cc(C)c24)CCC(C)(C)O3)c1 ?
TDP1 cell noCPT: 16µM*; ClpP mod: 4%; TDP1 cell CPT: 21µM*

How did Cc1ccc(OCCN2CCC2(C)C(=O)Nc2ccc3c(c2)OCCO3)cc1 (centres undefined) do in these assays?
TDP1 cell noCPT: 18µM*; ClpP mod: 1%; TDP1 cell CPT: -98%

What do the screens show for `CCc1ccc(-c2cc(C)no2)cc1S(=O)(=O)N1CCN(c2cc(C)ccc2C)CC1`?
TDP1 inh: 1%; TDP1 cell noCPT: 16µM*; TDP1 cell CPT: inconclusive

How did O=[N+]([O-])c1cccc(C2Nc3ccccc3CO2)c1 (centres undefined) do in these assays?
TDP1 cell noCPT: inconclusive; ClpP mod: 2%; TDP1 cell CPT: 1%

How did Cc1cc(-c2ccc(S(=O)(=O)Nc3ccccc3F)s2)on1 do in these assays?
TDP1 inh: 0%; TDP1 cell noCPT: inconclusive; ClpP mod: -1%; TDP1 cell CPT: -18%

Results for COc1cc2cc(CNc3ccccc3)c(=O)n(CC(=O)Nc3ccccc3)c2cc1OC ?
TDP1 inh: 5%; TDP1 cell noCPT: 18µM*; ClpP mod: 4%; TDP1 cell CPT: inconclusive

What do the screens show for `COc1ccc2c(c1)CC(C(=O)Nc1ccc(Br)c(C)c1)CO2` (centres undefined)?
TDP1 inh: 1%; TDP1 cell noCPT: inconclusive; ClpP mod: -9%; TDP1 cell CPT: -30%

Results for CCOP(=O)(OCC)C(Nc1ccc(F)cc1)c1ccccc1 (centres undefined) ?
TDP1 inh: 7%; TDP1 cell noCPT: -30%; TDP1 cell CPT: -3%

Compound activity: PubChem BioAssay, National Center for Advancing Translational Sciences (NCATS)
